RAM inhibit: inhibitors of the yeast RAM network, primary screen, dse1pr::URA3 reporter, 5-FOA selection; S. cerevisiae dse1pr::URA3 reporter, 5-FOA growth OD615, 2 d; analog-sensitive cbk1-as2 kinase mutant strain; inhibition, % at 50 µM; 1.8% of 190,000 active; AID 868, 2007;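 active = inhibition above a set limit, 3 SD over mean compound inhibition, cut at about 8.4% in these data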;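 note: 0% = DMSO-only wells with no growth and 100% = 10 µM 1-NA-PP1 full growth; inhibition rescues growth on 5-FOA so higher OD means more RAM inhibition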
WT yeast gro inh: growth inhibition of WT strain, primary screen, mitochondrial fusion inhibitor project, WT and mutant strains, chemical genetic. mitochondrial fusion phenotypic screen. inhibition, % at 10 µM. 2.1% of 190,000 active; in the data active = inhibition above about 58%; tested in S. cerevisiae
CHOP inhibitor: inhibitors of CHOP promoter induction, primary screen, cell-based, unfolded protein response, luciferase reporter; CHO-K1 CHOP-promoter luciferase, tunicamycin-induced, 15-18 h; inhibition, % at 10 µM; 3.8% of 220,000 active; AID 2732, 2010;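 active = compounds that reduced the stress-induced luciferase reporter signal by more than about 70% of percent inhibition, limit read from the data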;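 note: 0% = tunicamycin plus vehicle and 100% = wells without tunicamycin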
Lmaj promast: Leishmania major promastigote growth inhibition, primary screen; AID 1063, 2008; Leishmania major promastigotes, resazurin fluorescence viability; 9% of 200,000 active; inhibition, % at 10 µM; in the data active = inhibition above about 50%;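 note: promastigotes grown with compound for 44 hours at 28 °C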
* marks the source's active call; other numbers are inactive results. In the library only some 13% were active in any assay of this set; here they are far more common.

For Nc1c(C(O)(C(F)(F)F)C(F)(F)F)ccc2ccccc12 the results were RAM inhibit 0, WT yeast gro inh 0, CHOP inhibitor 43 and Lmaj promast 100*.
For COC(=O)C1C(=O)c2c([nH]c(C(=O)OCC3CCCO3)c2C)CC1C (stereo unspecified) the results were RAM inhibit 1, WT yeast gro inh -3, CHOP inhibitor 21 and Lmaj promast -4.
`CCOC(=O)C1=C(Cn2cnc3ccccc32)NC(=O)NC1c1cc(C)ccc1C` (stereo unspecified) gave RAM inhibit 0, WT yeast gro inh 16, CHOP inhibitor 89* and Lmaj promast 17.
For COc1ccc(Cl)cc1NC(=O)CNc1ccccc1CN(C)C1CCCCC1 the results were RAM inhibit 2, WT yeast gro inh 30, CHOP inhibitor 22 and Lmaj promast 96*.
`CCS(=O)(=O)CCSc1nc2ccccc2o1` gave RAM inhibit 0, WT yeast gro inh -5, CHOP inhibitor 22 and Lmaj promast -2.
For COc1ccc(C2N(S(=O)(=O)c3ccc(C)cc3)CCN2S(=O)(=O)c2ccc(C)cc2)cc1 the results were RAM inhibit 4, WT yeast gro inh 9, CHOP inhibitor -4 and Lmaj promast 66*.
For O=C(CNC(=O)c1ccc(S(=O)(=O)N2CCCC2)cc1)N/N=C/c1c(Cl)cccc1Cl the results were RAM inhibit 1, WT yeast gro inh -23, CHOP inhibitor 39 and Lmaj promast 83*.
O=c1[nH][nH]cc1C=Nc1ccccc1Cl was read as RAM inhibit 1, WT yeast gro inh -23, CHOP inhibitor 20 and Lmaj promast -4.
Cc1nn(CC(=O)Nc2cc(S(=O)(=O)N(C)C)ccc2Cl)c(C)c1[N+](=O)[O-] was read as RAM inhibit 2, WT yeast gro inh 8, CHOP inhibitor 46 and Lmaj promast 72*.
For CCN1C(=O)CS/C1=N\S(=O)(=O)c1ccc(Cl)cc1 the results were RAM inhibit 3, WT yeast gro inh 16, CHOP inhibitor 17 and Lmaj promast 3.
`Clc1ccccc1CN(Cc1ccccc1)C(c1cccs1)c1nnnn1C1CCCC1` (stereo unspecified) gave RAM inhibit 6, WT yeast gro inh -4, CHOP inhibitor 18 and Lmaj promast 60*.
Screening COc1ccc(-n2c(SCC(=O)Nc3cc(C(=O)O)ccc3C)nc3ccccc3c2=O)cc1Cl returned CHOP inhibitor 5.
Screening CCCC(=O)Nc1nc(C(=O)OCC)cs1 returned RAM inhibit 1, WT yeast gro inh -5, CHOP inhibitor -3 and Lmaj promast -4.
`CCSc1nc(-c2ccc(OC)cc2)ccc1C#N` gave RAM inhibit 8.7*, WT yeast gro inh -25, CHOP inhibitor 57 and Lmaj promast 8.
Screening CC(=O)Oc1c(/C=C(\C#N)C(N)=O)[nH]c2ccccc12 returned RAM inhibit 1, WT yeast gro inh 33, CHOP inhibitor 18 and Lmaj promast 96*.
COc1cc(C2N(c3ccccc3)CCN2c2ccccc2)ccc1OC(C)=O was read as RAM inhibit 2, WT yeast gro inh 13, CHOP inhibitor 14 and Lmaj promast -4.
Cc1ccc(NC2=C(Cl)C(=O)OC2NC(=O)c2ccccc2)cc1 (stereo unspecified) was read as RAM inhibit 9.3*, WT yeast gro inh -12, CHOP inhibitor -2 and Lmaj promast 4.
Screening CCCCN(CCCC)CCNC(=O)CSCc1ccc(C)cc1 returned RAM inhibit 1, WT yeast gro inh -5, CHOP inhibitor 23 and Lmaj promast 83*.
COC(=O)[C@H](Cc1ccccc1)NC(=O)O[C@@H]1C(=O)c2cc(OC)ccc2O[C@H]1c1ccc(OC)c(Br)c1 was read as RAM inhibit 11*, WT yeast gro inh 2, CHOP inhibitor 16 and Lmaj promast 17.
Screening O=C(CCNC(=O)c1ccc(Cl)cc1)Nc1c(F)c(F)cc(F)c1F returned RAM inhibit 0, WT yeast gro inh 0, CHOP inhibitor -27 and Lmaj promast 2.
Screening COc1ccccc1NS(=O)(=O)c1cc(NC(=O)c2cccs2)ccc1N1CCOCC1 returned CHOP inhibitor -15.
Screening O=C1CC(c2cccc(Oc3ccccc3)c2)NC(=O)N1 (stereo unspecified) returned RAM inhibit 0, WT yeast gro inh -5, CHOP inhibitor 14 and Lmaj promast 1.
`O=C1CC(/C=C/c2ccccc2)=Nc2ccccc2N1` gave RAM inhibit 4, WT yeast gro inh -11, CHOP inhibitor -22 and Lmaj promast 84*.
For COc1ccc(CN2C3CCCC2CC(NC(=O)/C=C/c2ccccc2)C3)cc1 (stereo unspecified) the results were RAM inhibit 2, WT yeast gro inh -2, CHOP inhibitor 0 and Lmaj promast 87*.
Screening C/C(=N/Nc1ccc([N+](=O)[O-])cc1)c1ccc(C)cc1C returned RAM inhibit 6, WT yeast gro inh 23, CHOP inhibitor 94* and Lmaj promast 5.
CCOC(=O)N1CCC(NC(=O)c2ccccc2C(=O)O)CC1 was read as CHOP inhibitor 3.
For Cc1nn(C)cc1C(C(=O)NC1CCCCC1)N(C(=O)Cc1cccs1)c1ccc(F)cc1 (stereo unspecified) the results were RAM inhibit 4, WT yeast gro inh 8, CHOP inhibitor -32 and Lmaj promast 70*.
Screening CCOc1ccc(C(=O)CCN2CCCCCC2)cc1 returned RAM inhibit -2, WT yeast gro inh -12, CHOP inhibitor -34 and Lmaj promast 100*.
For Cc1cc(N2CCN(C)CC2)nc2ccc(NC(=S)NCCCN3CCc4ccccc4C3)cc12 the results were RAM inhibit 1, WT yeast gro inh 10, CHOP inhibitor 4 and Lmaj promast 100*.
Cn1c(CN2CCN(C(=O)c3ccc(F)cc3)CC2)nc2cc([N+](=O)[O-])ccc21 was read as RAM inhibit 1, WT yeast gro inh 3, CHOP inhibitor 10 and Lmaj promast 64*.
Screening Cn1c(NCc2cccc(Br)c2)nc2ccccc21 returned RAM inhibit 3, WT yeast gro inh 32, CHOP inhibitor 1 and Lmaj promast 61*.
CCCC(=O)Nc1nc2ccc3nc(C)sc3c2s1 was read as RAM inhibit 1, WT yeast gro inh 23, CHOP inhibitor 75* and Lmaj promast 11.
CCCN1C(=O)/C(=C/c2ccc(N3CCCC3)c(C)c2)NC1=S was read as RAM inhibit 5, WT yeast gro inh 69*, CHOP inhibitor 68 and Lmaj promast 42.
Screening CCOC(=O)Cn1c(=O)oc2cc(S(=O)(=O)N(C)Cc3ccccc3)ccc21 returned CHOP inhibitor 14.
COc1cccc(NC(=O)N(C2CCCCC2)C(C)c2cccs2)c1 (stereo unspecified) was read as RAM inhibit 1, WT yeast gro inh 11, CHOP inhibitor 43 and Lmaj promast 12.
Nc1ccc(-c2nc3ccc(C(=O)O)cc3s2)cc1 was read as RAM inhibit 9.1*, WT yeast gro inh 8, CHOP inhibitor 92* and Lmaj promast 0.
`COc1cccc(CC2(CO)CCN(CC3=CC[C@H]4C[C@@H]3C4(C)C)CC2)c1` gave RAM inhibit 0, WT yeast gro inh -3, CHOP inhibitor 41 and Lmaj promast 88*.
Screening COc1cccc(NC(=S)N2CCN(C/C=C/c3ccccc3)CC2)c1 returned RAM inhibit 0, WT yeast gro inh 16, CHOP inhibitor 35 and Lmaj promast 95*.
